40 sequences from the OligoGym collection can be followed below.
Note: reference of the scale not given here.

The target in the first experiment is PLA2R1. In words: pooled miR-30 sensor sort-seq; sequence = guide strand. The conditions noted are these: shRNA.
Consider TTTTCTTCTAAATATACTGTAC, for which the sensor-assay potency score (higher = more potent) was -0.623.

For TTTTGTAACAGAATCCACCATG, the sensor-assay potency score (higher = more potent) was determined as 0.0446.

On to TTATCTGTGGTGAACAGTCCAA, for which the sensor-assay potency score (higher = more potent) was -0.19.

TAAAAGATTAGAACCTTCCTTT: the sensor-assay potency score (higher = more potent) is 0.786.

Another experiment has as its target PLAA. Described as above. The conditions noted are these: shRNA.
The sequence TTAGTGACAAACATTGGGCTTT yielded a sensor-assay potency score (higher = more potent) of 0.657.

The sequence TAACACTCCACTGATAGGCTTC registered a sensor-assay potency score (higher = more potent) of 0.424.

In turn, TAGACTGAGCTGGAAGTCGGAT registered a sensor-assay potency score (higher = more potent) of -0.595.

With TAAATCTACAGCATTCACTTAC, the sensor-assay potency score (higher = more potent) was -0.27.

For the sequence TATACTTCAAGACACTCGCCAG, the sensor-assay potency score (higher = more potent) is -0.398.

TATTGTGGTCATTTCCACCGGT displayed a sensor-assay potency score (higher = more potent) of 0.536.

In turn, TTTTAGATGCAGCTGATCGGTA showed a sensor-assay potency score (higher = more potent) of -0.655.

Consider TAATTAGTGACAAACATTGGGC, for which the sensor-assay potency score (higher = more potent) is -0.357.

As for TTATTTGAGAATCAACACCTAA, the sensor-assay potency score (higher = more potent) is -0.576.

Consider TAGGTCTTGTACTACTTCCAAG, for which the sensor-assay potency score (higher = more potent) is -1.39.

TTTAACAGTCTTGTCTGCTGAT: the sensor-assay potency score (higher = more potent) worked out at 0.5.

TTAACTTCTTCTCTTCAGGTGC showed a sensor-assay potency score (higher = more potent) of 0.5.

In another experiment the target is PLB1. The description is as above. The conditions noted are these: shRNA.
For TTGAAAGTCAAGTTGCAGGTTC, the sensor-assay potency score (higher = more potent) came out at 0.551.

Sequence TTATCTTCCAGTCTTCCTGAAA yielded a sensor-assay potency score (higher = more potent) of -0.752.

As for TACAGATTCGAATCTGTGCAGT, the sensor-assay potency score (higher = more potent) was -0.43.

As to TAAGGTGGTCACATTCTCCAGG, the sensor-assay potency score (higher = more potent) was 0.024.

TATTGTTCCAGAGAGCACTGGC: the sensor-assay potency score (higher = more potent) was determined as 0.63.

The sequence TTGATCTTGTTTTCAAACTTAT displayed a sensor-assay potency score (higher = more potent) of -0.907.

In turn, TTGTTGGAGGTAGTCTTGCGGC yielded a sensor-assay potency score (higher = more potent) of -0.878.

As for TCTATGATCATCTTTCATCTTC, the sensor-assay potency score (higher = more potent) worked out at 0.303.

The sequence TACTGTGTGGTGACATCGGGGA came in with a sensor-assay potency score (higher = more potent) of 0.115.

Sequence TAGTGGACCAGATCATTGCAGA returned a sensor-assay potency score (higher = more potent) of -0.927.

TATTATCTTCCAGTCTTCCTGA had a sensor-assay potency score (higher = more potent) of 0.718.

On to ATACTGTGTGGTGACATCGGGG, for which the sensor-assay potency score (higher = more potent) was -1.03.

In a further experiment the target is PLCB3. The experiment is described as above. As to conditions: shRNA.
For TTGAATAGCTCCTCAGACCAGA, the sensor-assay potency score (higher = more potent) is -0.311.

With TATTCCACAAACTCCATGGGGC, the sensor-assay potency score (higher = more potent) was -0.0487.

TTGTATTCCACAAACTCCATGG came in with a sensor-assay potency score (higher = more potent) of -0.418.

Take TTGTCTGCTGAGAACATCTTCA: the sensor-assay potency score (higher = more potent) was -0.392.

In turn, AAGAACACTGTGTTCACCGGGT registered a sensor-assay potency score (higher = more potent) of 0.656.

Regarding TTCGATGTAGTTGACAAGCGTG, the sensor-assay potency score (higher = more potent) was -0.63.

Turning to TTGCGCAGGAAGGTGTTCCGGG, the sensor-assay potency score (higher = more potent) is -0.298.

Turning to TTTGATGAACTTACTCCCGCGC, the sensor-assay potency score (higher = more potent) worked out at 0.0652.

In turn, TTCGTTGAGTCTCGGGTCGCGT displayed a sensor-assay potency score (higher = more potent) of -0.421.

With TACTTTTCGATGAGCAGCCGGG, the sensor-assay potency score (higher = more potent) was -0.993.

In turn, TAGTTGGAGGAGTCCACGCGGG displayed a sensor-assay potency score (higher = more potent) of -1.09.

As to ATGAAGTTCAAGAACACTGTGT, the sensor-assay potency score (higher = more potent) worked out at 0.354.
